Reference: PubChem BioAssay (NCI)
About 83,000 compounds went through this panel and 20% of them were active in at least one assay; those are over-represented in the sample as a whole.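 Step 1: grow cells in 96-well plates. Step 2: add test compound at a single concentration. Step 3: incubate 48 h. Step 4: record percent growth.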 Calls of active or inactive are those of the source. Rule for the calls: active = growth percent below 10; inactive = the rest.

How the values were obtained:
Experiment in all cases: NCI-60 one-dose screen, 48 h (100 = growth as untreated, 0 = no growth, -100 = all killed)
Conditions in all cases: 10 µM unless noted
SR leukemia = test system: SR leukemia
RPMI-8226 leukemia = test system: RPMI-8226 leukemia
OVCAR-8 ovarian = test system: OVCAR-8 ovarian
OVCAR-5 ovarian = test system: OVCAR-5 ovarian
OVCAR-4 ovarian = test system: OVCAR-4 ovarian
SK-OV-3 ovarian = test system: SK-OV-3 ovarian
IGROV1 ovarian = test system: IGROV1 ovarian
OVCAR-3 ovarian = test system: OVCAR-3 ovarian
HS 578T breast = test system: HS 578T breast
NCI/ADR-RES ovarian = test system: NCI/ADR-RES ovarian
T-47D breast = test system: T-47D breast
BT-549 breast = test system: BT-549 breast
MDA-MB-435 melanoma = test system: MDA-MB-435 melanoma
SW-620 colon = test system: SW-620 colon
MCF7 breast = test system: MCF7 breast
HCC-2998 colon = test system: HCC-2998 colon
KM12 colon = test system: KM12 colon
HCT-116 colon = test system: HCT-116 colon

Measured: growth

CCOC(=O)c1c(C)oc2ncnc(Nc3ccc(NC(=O)Nc4cccc(Cl)c4)cc3)c12
inactive: SR leukemia 53.6% | RPMI-8226 leukemia 46.1% | OVCAR-8 ovarian 50.2% | OVCAR-5 ovarian 122% | OVCAR-4 ovarian 73.7% | SK-OV-3 ovarian 93.3% | IGROV1 ovarian 78.4% | OVCAR-3 ovarian 80.9% | HS 578T breast 80.6% | NCI/ADR-RES ovarian 43.8% | BT-549 breast 61.6% | MDA-MB-435 melanoma 65.8% | SW-620 colon 88.7% | MCF7 breast 43.3% | HCC-2998 colon 105% | KM12 colon 61%
active: T-47D breast 1.99%

COc1cc(N)c2nccc(C)c2c1OC
inactive: SR leukemia 55.5% | RPMI-8226 leukemia 144% | OVCAR-8 ovarian 96.4% | OVCAR-5 ovarian 107% | OVCAR-4 ovarian 94.4% | SK-OV-3 ovarian 108% | IGROV1 ovarian 385% | OVCAR-3 ovarian 111% | HS 578T breast 104% | NCI/ADR-RES ovarian 131% | T-47D breast 108% | BT-549 breast 83.3% | SW-620 colon 94.1% | MCF7 breast 113% | HCT-116 colon 102% | HCC-2998 colon 149% | KM12 colon 101%

CCN(CC)C(=O)C1(C)CCCC2(C)c3cc(OC(C)=O)ccc3CCC12 (stereo unspecified)
inactive: SR leukemia 62.8% | RPMI-8226 leukemia 58.8% | OVCAR-8 ovarian 86.4% | OVCAR-5 ovarian 96.9% | OVCAR-4 ovarian 71.2% | SK-OV-3 ovarian 94.1% | IGROV1 ovarian 79.9% | OVCAR-3 ovarian 88.8% | HS 578T breast 84.1% | NCI/ADR-RES ovarian 85.8% | T-47D breast 71.7% | BT-549 breast 95.4% | MDA-MB-435 melanoma 72.9% | SW-620 colon 89.1% | MCF7 breast 87.9% | HCC-2998 colon 109% | KM12 colon 82.2%

CCCNC(=O)Oc1ccc(/C(=C(/C)Cc2ccc(OC)cc2)c2ccc(OCCN3CCCC3)cc2)cc1
active: SR leukemia -20.2%
inactive: RPMI-8226 leukemia 49.5% | OVCAR-8 ovarian 79.5% | OVCAR-5 ovarian 88.4% | OVCAR-4 ovarian 61.5% | SK-OV-3 ovarian 81.3% | IGROV1 ovarian 81.9% | OVCAR-3 ovarian 83.6% | HS 578T breast 58.3% | NCI/ADR-RES ovarian 75.9% | T-47D breast 37% | BT-549 breast 82.7% | MDA-MB-435 melanoma 65.8% | SW-620 colon 77.7% | MCF7 breast 25.3% | HCC-2998 colon 62.5% | KM12 colon 78.7%

COc1cc(OC)c2c(=O)cc(-c3ccccc3)oc2c1
active: IGROV1 ovarian 7.82%
inactive: SR leukemia 31.3% | RPMI-8226 leukemia 77.6% | OVCAR-8 ovarian 103% | OVCAR-5 ovarian 93.7% | OVCAR-4 ovarian 105% | SK-OV-3 ovarian 105% | OVCAR-3 ovarian 104% | HS 578T breast 113% | NCI/ADR-RES ovarian 109% | T-47D breast 91.2% | BT-549 breast 109% | MDA-MB-435 melanoma 95.8% | SW-620 colon 89.7% | MCF7 breast 102% | HCT-116 colon 88.9% | HCC-2998 colon 97% | KM12 colon 106%

COc1ccc(OC)c(Cn2cc3c(c2-c2ccccc2)CCc2cnoc2-3)c1
inactive: SR leukemia 22% | RPMI-8226 leukemia 61.1% | OVCAR-8 ovarian 79% | OVCAR-5 ovarian 90.8% | OVCAR-4 ovarian 77.6% | SK-OV-3 ovarian 48.2% | IGROV1 ovarian 44.7% | OVCAR-3 ovarian 17.9% | HS 578T breast 59.3% | NCI/ADR-RES ovarian 20.5% | T-47D breast 32.2% | BT-549 breast 65.3% | SW-620 colon 37.4% | MCF7 breast 44.4% | HCT-116 colon 43.2% | HCC-2998 colon 85.5% | KM12 colon 33.3%
active: MDA-MB-435 melanoma -17.6%

Cc1cc2c(-c3nc4ccccc4n3C)c(O)c(O)cc2c(O)c1-c1c(C)cc2c(-c3nc4ccccc4n3C)c(O)c(O)cc2c1O
inactive: SR leukemia 56.4% | RPMI-8226 leukemia 24.4% | OVCAR-8 ovarian 32.1% | OVCAR-5 ovarian 58.1% | OVCAR-4 ovarian 70.1% | SK-OV-3 ovarian 83.2% | IGROV1 ovarian 89.7% | OVCAR-3 ovarian 71.3% | HS 578T breast 28.4% | NCI/ADR-RES ovarian 102% | T-47D breast 19.3% | BT-549 breast 20% | MDA-MB-435 melanoma 34.2% | SW-620 colon 54.3% | MCF7 breast 19.6% | HCC-2998 colon 66.5% | KM12 colon 24.7%
active: HCT-116 colon 7.37%

COC(=O)/C=C1/CCCCC1(C)C(=O)OC (stereo unspecified)
inactive: SR leukemia 92.8% | RPMI-8226 leukemia 101% | OVCAR-8 ovarian 98.4% | OVCAR-5 ovarian 118% | OVCAR-4 ovarian 103% | SK-OV-3 ovarian 110% | IGROV1 ovarian 107% | OVCAR-3 ovarian 118% | HS 578T breast 105% | NCI/ADR-RES ovarian 111% | T-47D breast 110% | BT-549 breast 89.8% | MDA-MB-435 melanoma 103% | SW-620 colon 106% | MCF7 breast 106% | HCC-2998 colon 119% | KM12 colon 107%

O=Nc1c(-c2c(O)[nH]c3cc(Br)ccc23)[nH]c2ccccc12
inactive: BT-549 breast 40% | MDA-MB-435 melanoma 31.4%
active: SR leukemia -40.5% | RPMI-8226 leukemia -5.99% | OVCAR-8 ovarian -17.4% | OVCAR-5 ovarian -72.9% | OVCAR-4 ovarian 7.53% | SK-OV-3 ovarian -77.8% | IGROV1 ovarian -44.5% | OVCAR-3 ovarian -64.9% | HS 578T breast -49.7% | NCI/ADR-RES ovarian -76.7% | T-47D breast -31.1% | SW-620 colon -92.5% | MCF7 breast -40% | HCT-116 colon -67.3% | KM12 colon -89.9%
